# Test results published in the supplement of paper PMC10681739.
# How the values were obtained:
# ETS1 [1] = biological target: T1, ETS1 (UniProt P14921); test: ETS1 binding intensity (PBM fluorescence), ETS1 alone (arbitrary fluorescence units); higher = stronger binding; conditions: ETS1 concentration 1 nM; RUNX1 concentration 0 nM
# T1 sequence: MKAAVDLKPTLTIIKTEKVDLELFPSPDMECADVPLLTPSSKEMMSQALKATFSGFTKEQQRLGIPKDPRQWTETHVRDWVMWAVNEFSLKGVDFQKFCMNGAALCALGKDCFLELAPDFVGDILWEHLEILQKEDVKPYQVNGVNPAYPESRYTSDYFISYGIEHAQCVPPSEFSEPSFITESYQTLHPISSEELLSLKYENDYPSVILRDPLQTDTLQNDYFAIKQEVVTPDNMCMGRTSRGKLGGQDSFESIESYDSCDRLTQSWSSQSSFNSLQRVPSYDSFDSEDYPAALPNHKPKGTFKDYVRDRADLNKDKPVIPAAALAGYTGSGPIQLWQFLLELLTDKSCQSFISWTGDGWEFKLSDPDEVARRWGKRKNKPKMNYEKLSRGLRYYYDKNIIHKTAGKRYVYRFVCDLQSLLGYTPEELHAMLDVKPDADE
# ETS1 [2] = biological target: T1, ETS1; test: ETS1 binding intensity (PBM fluorescence) in presence of RUNX1, normalised to ETS1-only experiment (arbitrary fluorescence units); higher = stronger binding; conditions: ETS1 concentration 1 nM; RUNX1 concentration 25 nM
Sequence,ETS1 binding intensity (ETS1 [1]),ETS1 binding intensity (ETS1 [2])
GAGAATGAAGAGGAAATGTGGGGACAGACAGAACTG,1060,1170
AGCGGGAGGAAGTGCTGCAGTAGCCACAGCAGCCTG,534,737
CGGCGCTCGCGGAAGTGCCGCGGTGCCTGCTCTGCA,796,759
GGCTTGCCAAGAGGAAATTTGAAGCCACAATAACAT,808,951
TTTTCCCACTTCCTAGGTTGTGGTGGGGATTACACA,475,571
CTGCTGGGCCCCTTCCTGTCAGCGGTTGCTCTTTAC,673,716
GTGGGTAGGGAGGAAGCTGTGAAACCACCTCCCCTC,688,882
CTTGTTATCCTTCCGGAGGCGGTAACTCATGAGAGA,497,352
CAGTCAGACGGAAGCCCGGCTTCTGTGGTGCCTGCC,459,473
GCTGCTGTAGTCGCTTCCTGCGGCCAGCCCGGGTTC,526,528
CTGTCCACATAAGGAAGTTGGGACCACAAGGTCTTT,870,1350
CTTCCCTTGCCCCGGAAAAGGGCGGTAAGAGGGAGC,1200,1160
AATAAACAGGAAGGTCTCTTGGAGCTGTGGTCTTGG,677,1110
ATGCAGAAGCTACAGGAAGAAGCCGCAGGCCAAGCT,844,1120
AGAAACGTCAATTTCCTGGCCACAGAATCCACTGCC,608,501
CCTCCCGGCTTCCGTTCCTTGACCACCTCCTTCTCG,560,501
CAAAGCAACCCAAGGGGATGTGGTCACTGGGGTGAG,413,1800
ACGTCTTTATTTATCCTGTGGCTTCCCGACCCCCAC,537,576
CCCGGTGCACCGGATCCGACCACACCCTGGGTGGGC,525,400
GCTTTTCCGCTCCCAGAGTGCCCCGCCCACAGTTCA,477,426
GGAGCAACCGGCCGGATACCGCCACAGCCCTGGCAG,1720,1400
CGCCGGACGTAGTGACGTAGCGCGCAGCCGCAGCGG,442,476
GCACGTGTTTCCTGGGGCTGCACCACAGCACCACAC,444,497
AGCCGGAGGCGGAAGGAGCAGCGCTACCGCAGCGTC,639,1130
GCGCCATTTCCGCTGCGCAAGGCACCACAGGCCCTG,1140,943

Sequence,ETS1 binding intensity (ETS1 [1]),ETS1 binding intensity (ETS1 [2])
CCATGAGGAGGGAGGAAATAGTGGTACGAGGGCTGC,1040,1040
ACCGGAAGGGCGGGGGCGTGGCGAGGTACCGCAGAC,1170,2850
GACACCTGAGAGGATGTGTGGCTTTGTGCTATGAGA,769,847
CTGGCCAGCTCCCACGGATGTGGTAGGCAGGCAGCA,965,1430
CTAAGTGCTCTTCCTGCCAACCTGTGGGCGCCTGGC,559,686
ACCAAACGTCACATCCGCGGTGCTGCTGTAATCCCA,470,389
TAGCCATCGTGCAAAGGATGTGGTGAAGTCAGTCAG,942,2620
AACAGATCCTTCCTGGCCCCCACTAGCCACAGGTTT,490,421
TTTACGGGATGTAGGCGGCGGCGGCGGTAGTGGTAG,701,771
GTGCCACTGAGAGGAAGGGGGCAACCACAGTGGGAG,367,590
TCCAGCCGGACGCGATGCCTGGAGGCTGCGGGCGCC,328,597
CTCCCCCAGCACATCCTCTGCCACCGCTGCCTTTCC,579,361
CGGCACCCTCCTTCCTCCCTGCCAACCGCCTCCACC,556,696
TTGAAAAGGAAGTTCATTTGTACTGAGGTGGTTTTA,602,698
GGAACGGAGGCGGAAGGGGCCCTGCGGCGACGACGT,679,1070
AAGCTTCCTGGCCCTTTAAAAATGGCGGTTCCGCAC,519,714
AGCTGCGGAGCATCCGCTGCGGTCCTCGCCGAGACC,450,453
CTCCCCCCACGACTTCCCTCTGTGGCCCCGGGCCGC,677,645
TGAGGGCATAGGAAGTGATGGCCGCAAGGGGATGCC,1860,2390
GTGTTGGGTGGCTTCCTGCGGCGTTTCCACTCTCGC,605,504
TGGCCAGGAAGCCACTCGATTGCCGGCGCCCGCAGC,415,458
ATACATACAGGATGACATTTGTCCTGTGGGCACCAG,495,515
GCGCACGCGCGTTGTTTCCGCGGTAGTCAGGGCAGT,477,364
GAATGACAGGAAGATGATTAGTGATAGTGGGTTTGG,740,880
